High-throughput results deposited in PubChem by National Center for Advancing Translational Sciences (NCATS).
Compounds with a hit are over-represented: about 9.3% of the library has one in this group of screens.
Sm TGR inh = S. mansoni TGR enzyme inhibition; AID 485364; Q962Y6; Potency, µM (top dose mostly 114 µM), for the others: top-dose activity change, negative = inhibition, actives largely listed as inhibitors; 3% of 360,000 active; purified TGR, DTNB reduction, TNB absorbance 405 nm; also: potency is read from the fitted curve at half-maximal effect; nearly all actives have a fitted effect of over 60% in size
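TGR 20 nM + NADPH 100 uM (dispensed conc.), cpd preinc 15 min RT; start with NADPH (500 uM addition) then DTNB (15 mM addition). Kinetic TNB absorbance, 405 nm filter. Four-parameter Hill fit across titration.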
VACV Venus inh = inhibitors of vaccinia virus (Venus reporter); Vaccinia virus Venus reporter expression, fluorescence; Potency, µM (series often up to 36.5 µM), for inactives: at the highest dose activity change, negative = inhibition, hits mostly inhibitors; 0.46% of 330,000 active; calls by dose curve; tested in A549 cells; also: potency is read from the fitted curve at half-maximal effect; nearly all actives have a fitted effect of over 30% in size
HCMV antiviral = human cytomegalovirus inhibition; HFF cells, HCMV-luciferase reporter, 72 h; hits give low values; activity change, negative = inhibition, % at 57.5 µM; 4.5% of 410,000 active; AID 1259415; in the data active = activity change below about -60%; inconclusive = no clear call, values can overlap the other calls; inactive = above about -39%
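HFF cells seeded 16 h at 37C, treated with compounds, infected with luciferase-reporter HCMV at MOI 1 PFU/cell; luciferase read at 72 h post infection, normalized to buffer-only and Salinomycin controls.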
HCV inh = HCV inhibition; Huh7.5.1 HCVcc-Cre infection, luciferase reporter, 44 h; Potency, µM (top dose mostly 41.8 µM), without a hit: top-dose activity change, negative = inhibition, actives largely listed as inhibitors; 3.4% of 340,000 active; AID 651820; also: potency is read from the fitted curve at half-maximal effect
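HCVcc-Cre virus at an moi near 0.5 was added right after compound to cells cultured 4 h from seeding (1,000 cells/well). Luciferase activity was determined 44 h later, 15 min after substrate addition at RT.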
FMDV antiviral = blocks foot and mouth disease virus. 1.2% of 410,000 active. Potency, µM (titrated, usually from 57.9 µM), without a hit: at the highest dose activity change, negative = inhibition, hits mostly inhibitors. FMDV antiviral cell-based qHTS; calls by dose curve; tested in HEK293T cells; also: read-out not given here; potency is read from the fitted curve at half-maximal effect; nearly all actives have a fitted effect of over 45% in size
Vaccinia mCherry = vaccinia inhibition (mCherry reporter) | Vaccinia virus mCherry reporter infection, fluorescence | 0.63% of 310,000 active | Potency, µM (top dose mostly 36.5 µM), for the others: at the top dose activity change, negative = inhibition, hits mostly inhibitors | AID 720579; calls by dose curve; tested in A549 cells; also: potency is read from the fitted curve at half-maximal effect; nearly all actives have a fitted effect of over 35% in size
* = called active by the depositor; i = inactive; ? = inconclusive; · = no result shown; ! = repeats disagree; [ ] = dose if it differs, or a comment. Unless noted, calls follow the shape of the dose curve; as a rule, active = well fitted curve in the direction sought with a large enough effect; inconclusive = small, poorly fitted or top-dose-only effect, or another doubt; inactive = no such curve, though single readings can be large; an effect the other way counts as inactive or inconclusive. % is scaled to controls: 0 for no effect and ±100 for the full control effect.

SMILES	Sm TGR inh	VACV Venus inh	HCMV antiviral	HCV inh	FMDV antiviral	Vaccinia mCherry
CC(=O)n1cc([C@H]2C=C(C(=O)N3CCN(Cc4ccccc4)CC3)O[C@@H](OCCCCO)C2)c2ccccc21	35µM*	-20%	·	10%	0%	-17%
Cc1ccc(/C=N/NC(=O)c2cc(-c3ccncc3)nc3ccccc23)o1	?	-22%	-64*	-12%	-16%	?
CCOc1ccc(C2C(C(=O)c3cccs3)=C(O)C(=O)N2Cc2cccnc2)cc1OC (configuration not stated)	0%	-12%	-16	4%	26%	-17%
COc1ccc2cc(C(=O)NCCc3ccccc3)[nH]c2c1	-18%	·	-7	-2%	40%	·
Cc1ccc(C)c(SCC(=O)NNC(=O)c2ccccc2)c1	9%	-11%	-12	?	23%	-13%
COc1cc(NC(=O)CSCc2ccc(Cl)cc2Cl)c(C(=O)O)cc1OC	-20%	-2%	24	-1%	-12%	i
COc1cccc(C(=O)N(c2ccc(OC)cc2OC)C2C=CS(=O)(=O)C2)c1 (configuration not stated)	15%	-6%	5	-1%	·	?
CCCCCCC/C(C)=N/NC(=O)CC(=O)NCCc1ccccc1	-21%	-13%	-1	31%	-9%	-17%
Cc1ccc(S(=O)(=O)N(C)C)cc1NC(=O)COC(=O)c1n[nH]c(=O)c2ccccc12	-11%	-8%	-3	10%	-11%	i
Cc1nn(-c2ccccc2)c(Cl)c1/C=C(\C#N)C(=O)NC(C)C	3%	5%	?	?	25µM*	-3%
CCc1cccc2c(C(=O)CN3C(=O)N(C)C4(CCCCC4)C3=O)c[nH]c12	-7%	·	-21	7.1µM*	-12%	·
COc1ccc(C(=O)N2CCCCCC2)cc1OC1CCN(C(C)=O)CC1	0%	-4%	-78*	·	-7%	-15%
CCCCC/C=C\C/C=C\C/C=C\CCCCC(=O)O	28µM*	-5%	-22	27%	-16%	-13%
COC(=O)Cc1[nH]n(-c2nc3ccccc3s2)c(=O)c1C(C)=Nc1ccc(C)cc1	-8%[57.1 µM]	-16%	-78*	-15%	0.35µM*	-11%
CC1O[C@@H](OC2CC[C@@]3(C=O)C4CC[C@]5(C)C(C6=CC(=O)OC6)CC[C@@]5(O)C4CC[C@]3(O)C2)C(O)C(O)C1O (some centres not stated)	·	0.045µM*	·	·	0%	25µM*
Cc1ccc(CNc2ccc([N+](=O)[O-])cc2C(N)=O)cc1	-11%	-27%	70	?	39%	?
Cc1ccc(OCCC(=O)OCC(=O)NCc2ccccc2)cc1	3%	-4%	-7	?	-6%	-16%
COC(=O)c1cc(NC(=O)c2ccccc2)c(=O)oc1C	-20%	-2%	-34	5%	16%	i
CSc1ccc(CN2C(=O)C(C)ON=C2c2ccccc2F)cc1 (configuration not stated)	·	-4%	-98*	·	-21%	1%
O=C(c1ccco1)N(CCC(c1ccccc1)c1ccco1)Cc1ccccc1 (configuration not stated)	50µM*	-13%	-36	-19%	?	i
O=C(Nc1ccc(-c2nc3ccccc3[nH]2)cc1)c1ccco1	?	-7%	·	?	·	3%
O=C(Nc1cccc(Cl)c1)OCc1cn(-c2ccc(Cl)cc2)nn1	5%	·	-8	13%	20%	·
CC1(C(=O)Nc2ccc3nc[nH]c3c2)CCN1C(=O)C1(c2ccccc2)CC1 (configuration not stated)	·	2%	-22	·	-13%	22%
C=CCc1ccccc1OCC(O)CNC(C)C (configuration not stated)	25µM*	-11%	-9	?	-21%	0%
O=C(CCNC(=O)c1ccco1)Nc1cccc(C(F)(F)F)c1	-10%	0%	-6	2%	-3%	i
SMILES	Sm TGR inh	VACV Venus inh	HCMV antiviral	HCV inh	FMDV antiviral	Vaccinia mCherry
O=C(N/N=C/c1ccccn1)c1cc(-c2ccncc2)nc2ccccc12	-3%	3%	-25	32%	-18%	?
O=c1[nH]c2ccc(S(=O)(=O)N3CCCCC3)cc2[nH]c1=O	0%	-10%	-9	14%	0%	·
COc1ccc(N(CC(=O)NC2CCS(=O)(=O)C2)S(=O)(=O)c2cc(C)ccc2C)cc1 (configuration not stated)	·	-2%	5	16%	29%	-23%
Cc1ccc(Nc2ccc(S(=O)(=O)N3CCOCC3)cc2[N+](=O)[O-])cc1C	0%	-22%	-2	18µM*	?	-23%
O=C(COc1ccc(Cl)cc1)NCC(c1ccco1)S(=O)(=O)c1ccc(Cl)cc1 (configuration not stated)	28µM*	-11%	10	·	-18%	-9%
COc1cc(N=C2C(=O)N3c4c(cccc42)C(C)=CC3(C)C)cc(OC)c1	0%	-17%	-8	-13%	-1%	-16%
CCCNC1=C(C)C(=O)C2=C(C1=O)C(COC(N)=O)[C@]1(OC)C3NC3CN21 (some centres not stated)	35µM*	?	-69*	?	-3%	?
COc1cccc(-n2cnc3scc(-c4cccs4)c3c2=O)c1	4%	?	-26	11µM*	?	·
Cc1nc(SCC(=O)NCc2ccccc2)c2c(=O)n(C)c(=O)n(C)c2n1	3%	3%	-20	4%	32µM*	5%
Cc1cc(C)nc(CCNC(=O)C2CCC(=O)N(Cc3ccccc3F)C2)n1 (configuration not stated)	0%	·	43	29%	15%	·
COc1ccc(/C=C2\C(=O)NC(=S)N(C)C2=O)cc1C	7.1µM*	-16%	-15	4%	-10%	-3%
Cc1cc2cc3c(cc2nc1SCC(=O)N1c2ccccc2CC1C)OCO3 (configuration not stated)	6%	-13%	-39	4µM*	0%	·
CCN(CC)CCNC(=O)c1c(O)c2c([nH]c1=O)CCCC2	-2%	-19%	-13	8%	·	i
CC(C)n1c2ccccc2c2cc([N+](=O)[O-])ccc21	5%	-15%	?	8.9µM*	-27%	-21%
COC1=C(N)C(=O)c2nc(C)ccc2C1=O	·	4%	-16	?	10µM*	i
CSc1oc(-c2ccc(F)cc2)nc1S(=O)(=O)c1ccccc1	-1%	-13%	0	-7%	·	-14%
Cc1cc(C)c(-c2c(N)cc(Br)cc2Br)c(N)c1	·	-12%	-27	?	?	13µM*
CCOc1ccc2c(c1)nc(SCC(=O)c1cccs1)n2C	?	-1%	69	-23%	35%	-20%
Cc1ccc(-c2cc(C(=O)NCCCn3ccnc3)c3cc(Br)ccc3n2)o1	1.6µM*	?	·	-12%	-23%	·
O=C(COc1ccc(Cl)cc1)Nc1cccc(S(=O)(=O)NCc2ccco2)c1	-13%	·	-12	32µM*	53%	·
